Measurements published in PubChem BioAssay (NCI).
Compounds without any hit were thinned out: in the full panel of roughly 79,000, 15% have a hit. The source made the active and inactive calls. Cut-off read from the data, not from the text of the source: active = growth inhibition above about 70%; inactive = the rest.

Tests used:
[1] = NCI Yeast Anticancer Drug Screen. Data for the mec2-1 strain (AID 157); conditions: S. cerevisiae mec2-1 strain, hits give high values
How it was run: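 Yeast mec2-1 mutant treated with compound. Readout: growth inhibition vs vehicle controls.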

[2] = NCI Yeast Anticancer Drug Screen. Data for the rad14 strain (AID 159);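 note: 0% = growth of vehicle-treated control cultures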; conditions: S. cerevisiae rad14 strain growth inhibition, hits give high values
How it was run: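 Yeast cells carrying a defined DNA-repair defect were exposed to compounds, and growth inhibition was calculated relative to vehicle-treated control cultures.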

[3] = NCI Yeast Anticancer Drug Screen. Data for the sgs1 mgt1 strain (AID 161);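 note: 0% = growth of cultures given vehicle only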; conditions: S. cerevisiae sgs1 mgt1 strain, hits give high values
How it was run: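 Mutant yeast exposed to compound; growth scored against vehicle-only wells.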

[4] = NCI Yeast Anticancer Drug Screen. Data for the CLN2oe strain (AID 163);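 note: 0% = growth of vehicle-only control cultures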; conditions: S. cerevisiae CLN2oe strain, hits give high values
How it was run: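 Read-out: yeast growth inhibition, expressed relative to vehicle-only controls. The strain bears an engineered cell-cycle alteration.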

[5] = NCI Yeast Anticancer Drug Screen. Data for the cln2 rad14 strain (AID 165);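 note: 0% = growth equal to vehicle treated cultures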; conditions: S. cerevisiae cln2 rad14 strain, hits give high values
How it was run: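 cln2 rad14 yeast strain; compound exposure; growth inhibition read vs vehicle controls.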

[6] = NCI Yeast Anticancer Drug Screen. Data for the bub3 strain (AID 167); conditions: S. cerevisiae bub3 mutant strain, hits give high values
How it was run: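 Compounds were applied to a genetically altered yeast strain carrying a cell-cycle control defect. Growth inhibition was scored against vehicle-treated controls.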

[7] = NCI Yeast Anticancer Drug Screen. Data for the wt2 strain (AID 169);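 note: 0% = growth of vehicle-treated yeast cultures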; conditions: S. cerevisiae wt2 strain growth inhibition, hits give high values
How it was run: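 Read-out: growth inhibition versus vehicle-treated control cultures after compound exposure of the yeast strain.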

[8] = NCI Yeast Anticancer Drug Screen. Data for the mlh1 strain (AID 171);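 note: 0% = growth of vehicle-treated control cultures of the same strain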; conditions: S. cerevisiae mlh1 strain growth inhibition, hits give high values
How it was run: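 Read-out: growth inhibition versus vehicle controls. Strain: engineered yeast with a defined DNA repair or cell cycle defect, compound-treated.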

[9] = NCI Yeast Anticancer Drug Screen. Data for the sgs1 strain (AID 173);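 note: 0% = growth of vehicle-only control cultures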; conditions: S. cerevisiae sgs1 mutant, hits give high values
How it was run: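 Read-out: yeast growth inhibition relative to vehicle controls, following compound exposure of a strain with a defined DNA repair/cell cycle alteration.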

[10] = NCI Yeast Anticancer Drug Screen. Data for the mlh1 rad18 strain (AID 175); conditions: S. cerevisiae mlh1 rad18 strain growth inhibition, hits give high values
How it was run: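 Yeast w/ defined DNA-repair lesions; compound exposure; growth vs vehicle controls → % inhibition.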

[11] = NCI Yeast Anticancer Drug Screen. Data for the rad52 strain (AID 147);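 note: 0% = growth of vehicle-treated control cultures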; conditions: S. cerevisiae rad52 mutant growth inhibition, hits give high values
How it was run: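 Read-out: growth inhibition versus vehicle-treated controls. Cells were a DNA repair-deficient yeast strain treated with compounds.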

[12] = NCI Yeast Anticancer Drug Screen. Data for the wt1 strain (AID 149);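 note: 0% = growth of vehicle-treated wt1 cultures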; conditions: S. cerevisiae wt1 strain (SPY 50644) growth inhibition, hits give high values
How it was run: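 Yeast wt1 strain exposed to compounds; growth inhibition measured relative to vehicle-treated controls.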

[13] = NCI Yeast Anticancer Drug Screen. Data for the rad50EPP+ strain (AID 151);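 note: 0% = growth of vehicle-treated control cultures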; conditions: S. cerevisiae rad50 mutant strain, hits give high values
How it was run: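 Growth inhibition read against vehicle controls in rad50EPP+ yeast, a strain altered in DNA damage repair, after compound exposure.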

[14] = NCI Yeast Anticancer Drug Screen. Data for the mgt1 strain (AID 153); conditions: S. cerevisiae mgt1 mutant growth inhibition, hits give high values
How it was run: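 mgt1 yeast grown with test compound; read-out is growth inhibition versus vehicle-treated cultures.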

[15] = NCI Yeast Anticancer Drug Screen. Data for the rad50 strain (AID 155);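 note: 0% = growth of vehicle-only cultures of the same strain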; conditions: S. cerevisiae rad50 strain growth inhibition, hits give high values
How it was run: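 Yeast carrying a defined DNA repair defect were exposed to test compounds, and growth was compared with vehicle-treated controls to give percent inhibition.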

[16] = NCI Yeast Anticancer Drug Screen. Data for the rad18 strain (AID 177); conditions: S. cerevisiae rad18 mutant growth inhibition, hits give high values
How it was run: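 Readout: growth inhibition vs vehicle controls. Cells: genetically altered yeast strain, DNA repair defect.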

[17] = at 5.0 µM (retest, dose inferred, filed as 0.5)
[18] = at 50.0 µM (retest, dose inferred, filed as 5.0)

Measured: growth inhibition

O=C(c1cc(Br)ccc1O)c1cc(Br)ccc1O
inactive: [1]; [17] 20% | [2]; at 1.2 µM 8% | [2]; at 3.7 µM 40% | [3]; [17] 22% | [4]; at 1.2 µM 34% | [5]; [17] -3% | [6]; at 1.2 µM 17% | [6]; [17] 5% | [7]; at 1.2 µM 12% | [8]; at 1.2 µM 23% | [9]; at 1.2 µM 32% | [10]; [17] 45%
active: [1]; at 11.0 µM 99% | [1]; at 33.0 µM 100% | [1]; [18] 100% | [1]; at 50.0 µM 99.5% | [1]; at 100.0 µM 100% | [2]; at 11.0 µM 99% | [2]; at 33.0 µM 100% | [2]; at 100.0 µM 98% | [3]; [18] 97% | [3]; at 50.0 µM 99.4% | [4]; at 3.7 µM 96% | [4]; at 11.0 µM 100% | [4]; at 33.0 µM 99% | [4]; at 100.0 µM 99% | [5]; [18] 98% | [5]; at 50.0 µM 98.7% | [6]; at 3.7 µM 90% | [6]; at 11.0 µM 99% | [6]; at 33.0 µM 99% | [6]; [18] 99% | [6]; at 50.0 µM 99.2% | [6]; at 100.0 µM 99% | [7]; at 3.7 µM 87% | [7]; at 11.0 µM 99% | [7]; at 33.0 µM 100% | [7]; at 100.0 µM 100% | [8]; at 3.7 µM 93% | [8]; at 11.0 µM 99% | [8]; at 33.0 µM 100% | [8]; at 100.0 µM 100% | [9]; at 3.7 µM 90% | [9]; at 11.0 µM 99% | [9]; at 33.0 µM 100% | [9]; at 100.0 µM 100% | [10]; [18] 99% | [10]; at 50.0 µM 99.4%

CCOP(=O)(OCC)C(Cc1ccccc1)N=C(c1ccccc1)c1ccccc1 (centres undefined)
inactive: [11]; at 1.2 µM -21% | [11]; at 3.7 µM -16% | [11]; at 11.0 µM 4% | [12]; at 1.2 µM -18% | [12]; at 3.7 µM -28% | [12]; at 11.0 µM -5% | [13]; at 1.2 µM 8% | [13]; at 3.7 µM 12% | [13]; at 11.0 µM 44% | [14]; at 1.2 µM 16% | [14]; at 3.7 µM -6% | [14]; at 11.0 µM 10% | [15]; at 1.2 µM -12% | [15]; at 3.7 µM -7% | [15]; [17] 12% | [15]; at 11.0 µM 27% | [15]; [18] 7% | [1]; at 1.2 µM 18% | [1]; at 3.7 µM 8% | [1]; [17] -3% | [1]; at 11.0 µM 18% | [1]; [18] 4% | [2]; at 1.2 µM 2% | [2]; at 3.7 µM -6% | [2]; at 11.0 µM -8% | [3]; [17] -14% | [3]; [18] -1% | [4]; at 1.2 µM -50% | [4]; at 3.7 µM -18% | [4]; at 11.0 µM -21% | [5]; [17] -1% | [5]; [18] -1% | [6]; at 1.2 µM -35% | [6]; at 3.7 µM -35% | [6]; [17] -7% | [6]; at 11.0 µM -41% | [6]; [18] -11% | [7]; at 1.2 µM 6% | [7]; at 3.7 µM 6% | [7]; at 11.0 µM -2% | [8]; at 1.2 µM 1% | [8]; at 3.7 µM 0% | [8]; at 11.0 µM 5% | [9]; at 1.2 µM 7% | [9]; at 3.7 µM 10% | [9]; at 11.0 µM 15% | [10]; [17] -18% | [10]; [18] 22% | [16]; at 1.2 µM 8% | [16]; at 3.7 µM 4% | [16]; at 11.0 µM 29%
active: [11]; at 33.0 µM 91% | [11]; at 100.0 µM 98% | [12]; at 33.0 µM 95% | [12]; at 100.0 µM 98% | [13]; at 33.0 µM 81% | [13]; at 100.0 µM 94% | [14]; at 33.0 µM 86% | [14]; at 100.0 µM 98% | [15]; at 33.0 µM 96% | [15]; at 50.0 µM 98.6% | [15]; at 100.0 µM 98% | [1]; at 33.0 µM 97% | [1]; at 50.0 µM 70.5% | [1]; at 100.0 µM 98% | [2]; at 33.0 µM 73% | [2]; at 100.0 µM 98% | [3]; at 50.0 µM 98.8% | [4]; at 33.0 µM 87% | [4]; at 100.0 µM 98% | [5]; at 50.0 µM 97.8% | [6]; at 33.0 µM 88% | [6]; at 50.0 µM 99% | [6]; at 100.0 µM 98% | [7]; at 33.0 µM 97% | [7]; at 100.0 µM 98% | [8]; at 33.0 µM 90% | [8]; at 100.0 µM 98% | [9]; at 33.0 µM 93% | [9]; at 100.0 µM 97% | [10]; at 50.0 µM 98.7% | [16]; at 33.0 µM 87% | [16]; at 100.0 µM 98%

Clc1ccccc1C1OC1c1ccccc1Cl (centres undefined)
active: [13]; at 100.0 µM 70% | [15]; [18] 100% | [1]; [18] 99% | [3]; [18] 98% | [5]; [18] 99% | [6]; [18] 98% | [10]; [18] 100%
inactive: [11]; at 1.2 µM -29% | [11]; at 3.7 µM -38% | [11]; at 11.0 µM -61% | [11]; at 33.0 µM -18% | [11]; at 100.0 µM -32% | [12]; at 1.2 µM -65% | [12]; at 3.7 µM -49% | [12]; at 11.0 µM -61% | [12]; at 33.0 µM -52% | [12]; at 100.0 µM -26% | [13]; at 1.2 µM -86% | [13]; at 3.7 µM -56% | [13]; at 11.0 µM -40% | [13]; at 33.0 µM 20% | [14]; at 1.2 µM -60% | [14]; at 3.7 µM -90% | [14]; at 11.0 µM -65% | [14]; at 33.0 µM -35% | [14]; at 100.0 µM -27% | [15]; at 1.2 µM -66% | [15]; at 3.7 µM -62% | [15]; [17] 57% | [15]; at 11.0 µM -73% | [15]; at 33.0 µM -51% | [15]; at 50.0 µM 38.6% | [15]; at 100.0 µM 14% | [1]; at 1.2 µM -92% | [1]; at 3.7 µM -86% | [1]; [17] 55% | [1]; at 11.0 µM -94% | [1]; at 33.0 µM -75% | [1]; at 50.0 µM 21.9% | [1]; at 100.0 µM -37% | [2]; at 1.2 µM -46% | [2]; at 3.7 µM -46% | [2]; at 11.0 µM -50% | [2]; at 33.0 µM -43% | [2]; at 100.0 µM -9% | [3]; [17] -17% | [3]; at 50.0 µM 44.9% | [4]; at 1.2 µM -3% | [4]; at 3.7 µM 7% | [4]; at 11.0 µM -1% | [4]; at 33.0 µM -1% | [4]; at 100.0 µM 8% | [5]; [17] 37% | [5]; at 50.0 µM 13.6% | [6]; at 1.2 µM -56% | [6]; at 3.7 µM -53% | [6]; [17] 0% | [6]; at 11.0 µM -47% | [6]; at 33.0 µM -42% | [6]; at 50.0 µM 41.6% | [6]; at 100.0 µM -6% | [7]; at 1.2 µM -49% | [7]; at 3.7 µM -71% | [7]; at 11.0 µM -69% | [7]; at 33.0 µM -46% | [7]; at 100.0 µM -16% | [8]; at 1.2 µM -69% | [8]; at 3.7 µM -69% | [8]; at 11.0 µM -35% | [8]; at 33.0 µM -50% | [8]; at 100.0 µM 24% | [9]; at 1.2 µM -78% | [9]; at 3.7 µM -72% | [9]; at 11.0 µM -81% | [9]; at 33.0 µM -38% | [9]; at 100.0 µM 18% | [10]; [17] 57% | [10]; at 50.0 µM 5%
